Compounds with a hit are over-represented: about 1.2% of the library has one in this group of screens.
EphB4 antag: antagonists of human EphB4-ephrin-B2 interaction. P54760. AID 720. 0.15% of 97,000 active. inhibition, % at 7 µM. EphB4 LBD / TNYL-RAW-Alexa532 peptide, fluorescence polarization;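 active means inhibition above the screen-wide mean inhibition plus 3 SD, cut at about 15% in these data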
LYP inh 2: inhibitors of human LYP (PTPN22) phosphatase | Q9Y2R2 | recombinant LYP catalytic domain, DiFMUP fluorescence | inhibition, % at 2 µM | 0.21% of 96,000 active | AID 640;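 active means inhibition at 2 µM at or above a set limit, the screen mean plus 3 SD, cut at about 24% in these data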
LYP act: activators of human LYP (PTPN22) phosphatase | Q9Y2R2 | recombinant LYP, DiFMUP fluorescence; 0 = plate median, 100 = signal doubled | 0.11% of 96,000 active | AID 697 | activation, % at 2 µM;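 active means activation at 2 µM above a set limit, the mean plus 5 SD, cut at about 37% in these data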
PLK1 kinase inh: PLK1 (human) kinase inhibition; P53350; recombinant PLK1 kinase, TR-FRET peptide phosphorylation; inhibition, % at 10 µM; 0.53% of 97,000 active; AID 619;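 active means inhibition of 50% or more in the single-concentration screen; inactive means inhibition below 50%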
Target sequence (P53350 whole entry, looked up): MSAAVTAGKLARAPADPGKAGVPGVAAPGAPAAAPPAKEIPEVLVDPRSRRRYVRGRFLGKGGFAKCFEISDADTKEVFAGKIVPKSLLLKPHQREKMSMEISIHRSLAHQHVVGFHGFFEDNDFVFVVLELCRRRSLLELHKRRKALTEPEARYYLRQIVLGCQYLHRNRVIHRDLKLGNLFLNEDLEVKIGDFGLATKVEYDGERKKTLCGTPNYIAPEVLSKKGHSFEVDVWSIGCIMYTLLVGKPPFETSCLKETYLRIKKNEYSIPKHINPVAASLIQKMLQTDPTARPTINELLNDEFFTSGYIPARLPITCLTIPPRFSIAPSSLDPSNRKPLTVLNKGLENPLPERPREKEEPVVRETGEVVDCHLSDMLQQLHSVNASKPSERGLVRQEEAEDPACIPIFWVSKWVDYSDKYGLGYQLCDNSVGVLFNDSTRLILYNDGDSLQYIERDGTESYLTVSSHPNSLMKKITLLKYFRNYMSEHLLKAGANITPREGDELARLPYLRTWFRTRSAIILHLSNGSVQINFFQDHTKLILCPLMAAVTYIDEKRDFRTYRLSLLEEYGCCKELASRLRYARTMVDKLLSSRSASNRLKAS
Plk1 PBD FP: inhibitors of human Plk1 polo box domain binding | P53350 | Plk1 PBD phosphopeptide binding, fluorescence polarization | inhibition, %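 (tested at about 20 µM)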 | 0.13% of 97,000 active | AID 693; in the data active means inhibition above about 34%, passing the limit was not always enough
Each line names hits and unclear results; the compound was inactive in the other large screens; [ ] = dose if it differs, or a comment.

COCCCN1CC23C=CC(O2)C(C(=O)OC)C3C1=O (stereo unspecified)	none
O=C(Nc1ccc2c(c1)OCO2)C1CC(c2ccc(F)cc2)=NO1 (stereo unspecified)	EphB4 antag 20
O=C(/C=C/c1cccc([N+](=O)[O-])c1)NCCN1CCOCC1	EphB4 antag 17
CCOc1ccc(-c2nc(CSCC(=O)N3CCN(c4cccc(OC)c4)CC3)c(C)o2)cc1	PLK1 kinase inh 64 (no result: LYP inh 2, LYP act)
CCOC(=O)N1CCN(C(=O)CS(=O)Cc2nc(-c3ccc(C)cc3)oc2C)CC1 (stereo unspecified)	none
CC1=C(C(=O)OC(C)C)C(c2ccncc2)n2ncnc2N1 (stereo unspecified)	none
O=C(Cn1cnc2ccccc21)Nc1ccc(C(=O)O)cc1	LYP inh 2 33
CCN(CC)CCn1c2ccccc2c2cnc(N)c(C#N)c21	PLK1 kinase inh 52
CCNc1ccc2noc3c2c1C(=O)c1ccccc1-3	EphB4 antag 95[fluorescence artefact?]
O=C(/C=C/c1ccccc1Cl)NCCN1CCOCC1	none
CC1=Nc2ccccc2/C1=C\c1nc(-c2ccc(F)cc2)oc1O	EphB4 antag 15
O=C(N/N=C1/C(=O)c2cccc3cccc1c23)c1ccc(Cl)cc1	EphB4 antag 25
O=C(CCc1ccccc1)Nc1nnc(-c2cccs2)o1	PLK1 kinase inh 62 (no result: LYP inh 2, LYP act)
CCSc1nnc(NC(=O)COc2ccc3ccccc3c2)s1	none
COc1ccc(C(=O)c2ccc(OC)c3cccc(O)c23)cc1OC	none
N#CCSc1nccc(-c2cc(Cl)sc2Cl)n1	none
COc1cc2c(cc1OC)C1=C(C#N)CN(CC(=O)O)CN1CC2	PLK1 kinase inh 61 (no result: LYP inh 2, LYP act)
Cc1cc(C)c(S(=O)(=O)c2ccccc2)c(Cl)n1	PLK1 kinase inh 64
Cc1cc(C)cc(N2CC(c3nc4ccccc4n3C)CC2=O)c1 (stereo unspecified)	PLK1 kinase inh 58 (no result: LYP inh 2, LYP act)
Cc1nc(NCCc2ccccc2F)c(C#N)c(C)c1[N+](=O)[O-]	none
O=C(NC(Cc1ccc2c(c1)OCO2)C(=O)NC(Cc1ccccc1)C(=O)O)c1ccccc1 (stereo unspecified)	none
O=C(CC(C(=O)N1CCc2ccccc21)n1ccnc1)N1CCc2ccccc2C1 (stereo unspecified)	none
COC(=O)C1C2C=CC3(CN(C(C)C)C(=O)C13)O2 (stereo unspecified)	PLK1 kinase inh 55 (no result: LYP inh 2, LYP act)
N#CC(c1cccc(Cl)c1)c1ccc2c(C(F)(F)F)cc(C(F)(F)F)nc2n1 (stereo unspecified)	none
O=c1c(/C=N/Nc2ccccc2)c(Sc2nnnn2-c2ccccc2)nc2ccccn12	LYP inh 2 24
Cc1nn2c(=O)c(NC(=O)c3ccc(F)cc3)cnc2s1	none
O=C(O)CCC(=O)N1CCN(c2nc(-c3ccccc3Cl)c3cc(Br)ccc3n2)CC1	EphB4 antag 16
CN(C)CCNC(=O)CN1C(=O)COc2ccc(C(C)(C)C)cc21	none
Cc1ccc(C(=O)N2c3ccccc3N(Cc3ccccc3)C(=O)C2(C)C)cc1	none
CCCCNS(=O)(=O)c1ccc(NC(=O)c2c(-c3ccccc3Cl)noc2C)cc1	none
CC(C)c1ccc(N2C(=O)CC(Sc3nc4ccccc4o3)C2=O)cc1 (stereo unspecified)	LYP inh 2 24
CCC1CCCCN1C(=O)Cn1c(C(=O)OC)cc2ccsc21 (stereo unspecified)	none
COc1ccccc1OCC(O)CN1C(=O)NC(C)(C)C1=O (stereo unspecified)	none (no result: EphB4 antag)
CCNc1nc(NCC)nc(N(C)N)n1	none
CCCNc1cc(=O)n(C)c(=O)n1C	LYP inh 2 25
O=C(COC(=O)c1cccnc1)c1ccc(Cl)cc1	none
O=C(NCCCn1ccnc1)c1ccc(Br)o1	none
O=C(Nc1nnc(-c2cccs2)o1)c1cccc(C(F)(F)F)c1	PLK1 kinase inh 61 (no result: LYP inh 2, LYP act)
CCOc1cc(/C=C(\C#N)c2[nH]nc(N)c2C#N)ccc1O	PLK1 kinase inh 69
O=C(CSc1nnnn1Cc1ccccc1)Nc1ccc2c(c1)OCCO2	none
O=C(CSc1nc(-c2ccco2)cc(C(F)(F)F)n1)NC1CCCC1	PLK1 kinase inh 69 (no result: LYP inh 2, LYP act)
CN(C)/C=C/C(=O)c1ccc(F)cc1	LYP inh 2 26
Cc1csc(C(=O)O)c1-n1cccc1	PLK1 kinase inh 55
CC(C)(C)NC(=O)CC(c1ccccc1)c1ccccc1O (stereo unspecified)	none
Cc1cccc(NC(=O)CCN2C(=O)C3C4C=CC(C4)C3C2=O)c1 (stereo unspecified)	none
Cc1cc2c(c(SCC(=O)NCCc3ccccc3)n1)C(=O)OC2	none
O=C(CSc1nnnn1Cc1ccccc1)Nc1ccc2c(c1)OCO2	EphB4 antag 18
COc1cccc(-n2nc(C(=O)N3CC(C)CC(C)C3)c3ccccc3c2=O)c1 (stereo unspecified)	none
CCCCCCOC(=O)C(C#N)c1nc2ccccc2nc1N1CCN(C)CC1 (stereo unspecified)	EphB4 antag 17
Cc1cccc(-n2c(C)nc3sccc3c2=O)c1	none
Brc1ccc2nc(CSc3ncn[nH]3)cn2c1	LYP inh 2 83
Clc1ccc(CSc2ncn[nH]2)cc1	none
CCOC(=O)c1oc2cccc(O)c2c1CN(Cc1ccccc1)C(C)=O	EphB4 antag 19
COC(=O)C1=C(C)NC(=O)C1(NS(=O)(=O)c1ccc(NC(C)=O)cc1)C(F)(F)F (stereo unspecified)	none
CCCCOC(=O)C1[C@H]2C(=O)N(c3ccccc3CC)C[C@]23C=C[C@H]1O3 (stereo partly specified)	none
CC(C)(C)C1CCC2(CC1)SCC(=O)N2c1ccccc1 (stereo unspecified)	EphB4 antag 16
Cc1ccc(C)c(NS(=O)(=O)c2cc(C(=O)Nc3ccccc3-c3ccccc3)ccc2Cl)c1	none
CCc1nnc(NC(=O)CSc2nnc(-c3c[nH]c4ccccc34)n2CCOC)s1	none
Cc1oc(-c2ccccc2)nc1CS(=O)CC(=O)N1CCc2ccccc2C1 (stereo unspecified)	PLK1 kinase inh 66 (no result: LYP inh 2, LYP act)
CCNC(=S)N/N=C1\C(=O)c2cccc3cccc1c23	none
COC(=O)CSc1nc(C)cc(Oc2ccccc2)n1	PLK1 kinase inh 59 (no result: LYP inh 2, LYP act)
Cc1cc(NC(c2ccc(Cl)cc2)c2ccc3cccnc3c2O)no1 (stereo unspecified)	EphB4 antag 16
O=C(Cn1cnc2c(cnn2-c2ccccc2)c1=O)OCc1ccccc1	PLK1 kinase inh 50
N#Cc1nc(-c2ccc(OCc3ccc(Cl)cc3)cc2)oc1NCCCn1ccnc1	LYP inh 2 26
Cc1cc(C(=O)NCCCn2ccnc2)sc1-c1ccccc1	none
Cc1ccc(C(=O)CC2(O)C(=O)N(C)c3ccccc32)o1 (stereo unspecified)	PLK1 kinase inh 63 (no result: LYP inh 2, LYP act)
Cn1c(NCCc2ccccc2)cc(=O)n(C)c1=O	none
Cc1c(C(=O)OC2CCCCC2)sc2nc[nH]c(=O)c12	PLK1 kinase inh 68
O=C1CN(C(=O)COc2ccccc2)CCN1	PLK1 kinase inh 61 (no result: LYP inh 2, LYP act)
Nn1c(Nc2ccccc2)nc2ccccc2c1=O	PLK1 kinase inh 59
CCOc1cc(-c2cc(-c3ccc(C)cc3)nc(N)c2C#N)ccc1O	none
CN=Cc1nc(-c2ccccc2)oc1O	none
CCOc1ccc2noc3c2c1C(=O)c1ccccc1-3	none

Compound activity: PubChem, several laboratories
